# Pf Dd2 inh = Plasmodium falciparum Dd2 growth inhibition; P. falciparum Dd2 growth, SYBR Green, 72 h; Potency, µM (top dose mostly 28.9 µM), inactives show at the top dose activity, negative = inhibition, actives largely listed as inhibitors; hit rate 4.3% among 120,000; active = well fitted inhibition curve with a large enough effect;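 note: plate controls were DMSO vehicle for no effect and reference drug for full effect; nearly all actives have a fitted effect of over 65% in size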
#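 Readout: SYBR Green fluorescence, 485 nm excitation, 535 nm emission, after ~16 h lysis at 37C. Before that, Dd2-infected red cells (2.5% hematocrit) grew 72 h with compound, 29 uM top final concentration.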
# * = called active by the depositor; i = inactive; [ ] = remark or other dose. The entries come from a sample that favours hits as a whole. Potency is the fitted concentration of half-maximal effect.
SMILES,Pf Dd2 inh
COc1ccc(C)cc1NC(=O)Cn1ccn2nc(-c3ccc(F)cc3)c(CO)c2c1=O,-21.7%
O=C(OCc1ccccc1)N1CCC(Oc2cnc3c(ccn3-c3cncnc3)c2)CC1,i
CCn1ncc(CN2CCCC23CCN(c2cc(C)nc4ccccc24)CC3)c1C,2µM*
Cc1ccccc1-n1c(/C=C/c2c(C)[nH]c3ccccc23)nc2ccccc2c1=O,3.16µM*
Cc1ccc(NS(=O)(=O)c2ccc3[nH]c4c(c3c2)CCCCCC4)cc1,i
COc1cccc(CCC(=O)N2CCC3(CC2)N=C(c2ccccc2)NO3)c1,11.2µM*
COc1ccc(-c2ccc3c(c2)C(=O)N2CCN(C(=O)C4CCCCC4)C[C@@H]2C(=O)N3)cc1,i
CCCS(=O)(=O)N1CC[C@@H]2COCCN(Cc3ccccc3)[C@@H]2C1,-17.7%
COc1ccccc1-c1nnc2n1C(C(=O)NCCc1ccc(Cl)cc1)CC2 (stereo not drawn),1.78µM*
CC[C@H]1CN(C(=O)Nc2cccc(C(F)(F)F)c2)CC[C@H]1CC(=O)N1CCOCC1,7.6%[44.1 µM]
O=C1CCN(C(=O)c2cc3ccccc3[nH]2)CCOCCN1,-1.8%
O=Cc1cccc(-c2cccc(C(F)(F)F)c2)c1,i
Cc1cc(C)cc(C(=O)N2CCC(Oc3ncccc3C(=O)N(C)C)C2)c1 (stereo not drawn),-11.5%
CCc1ccc2oc(-c3cc(NC(=O)c4cccs4)ccc3Cl)nc2c1,-16.2%
CNC(=O)[C@H]1C[C@H](Oc2ccccc2)CN1C(=O)NCc1ccc(F)cc1,6.3%
Cc1nccn1CCNC(=O)CCC[C@@H]1[C@H]2CCCN3CCC[C@@H](CN1C(=O)c1cccnc1)[C@@H]23,22.6%
Cc1noc([C@@H]2CN(C(=O)COc3ccc(Cl)cc3)C[C@H]2CO)n1,-9.4%
COc1ccc(S(=O)(=O)Nc2ccc3c(c2)N(C(C)=O)CCC3)cc1F,10µM*
FC(F)(F)CN1C2CCC1CN(c1ncc(C(F)(F)F)cn1)C2,30.8%
COC(=O)[C@@H](Cc1cccnc1)NC(=O)[C@H]1CN(C(=O)Nc2ccccc2)CCN1C(C)=O,-3.6%
CN1C(=O)C2(CCN(C(=O)c3ccc(Cl)cc3)C2)c2ccccc21 (stereo not drawn),-21.2%
O=C1NCCOCCN(S(=O)(=O)c2cccnc2)[C@H]2CCC[C@@H]12,i
NCc1cccc(-c2cccc(C(F)(F)F)c2)c1,11.2µM*
O=C(Cc1ccccc1)N1CCC2(Cc3ccccc3NC2=O)C1 (stereo not drawn),i
COc1ccc(-n2nc3c(N4CCCC(C(=O)NCc5ccccc5C)C4)nnc(C)c3c2C)cc1 (stereo not drawn),-5.6%
SMILES,Pf Dd2 inh
CC(C)(C)c1coc([C@@H]2COCCN2Cc2ccccc2F)n1,i
CCOc1ccc2c(n1)CCN(C(=O)c1ccc(OC)c(OC)c1)C2,-25.3%
COc1cccc(-c2noc(CC3CCN(C(=O)c4cc(OC)c(OC)c(OC)c4)CC3)n2)c1,-5.6%
CC(=O)NC[C@@H]1C=C(C)[C@H](CC(=O)N(C)Cc2ccccc2)C[C@H]1C(C)C,i
O=C(NCc1ccncc1)c1cn(C2CN(C(=O)Nc3ccc4c(c3)OCCO4)C2)nn1,-11.0%
Cc1nccn1-c1ccccc1Cn1cc(-c2cncnc2)nn1,-18.9%
CCNC(=O)N(C1CC1)C1CCOC2(CCN(C(=O)Nc3ccccc3F)CC2)C1 (stereo not drawn),20.1%
Cc1ccc(NC(=O)N2CCC(CCN)CC2)cc1,-10.3%
Cc1cccc(C(=O)N2[C@@H]3CC[C@H]2CC(NC(=O)c2ccncc2)C3)c1 (stereo partly drawn),i
Cc1ccn2c(NC(=O)c3cccc(Cl)c3)c(-c3ccccc3)nc2c1,-18.8%
Cc1cc2c(n1-c1ccc(C(=O)NCC(C)c3ccccc3)cc1)CCCC2 (stereo not drawn),10µM*
CN(CC1(C)CCOCC1)C(=O)c1ccc(Cl)s1,-10.9%
CCn1nccc1C(=O)N1CCc2nnc([C@@H]3C[C@@H](O)CN3C(C)C)n2CC1,18.7%
CCCC(=O)Nc1ccc2nc(SCc3ccc(C)cc3)sc2c1,8.91µM*
N#Cc1ccccc1CN1CCc2nc(N3CCc4ccccc4C3)[nH]c(=O)c2CC1,-1.1%[5.79 µM]
COc1ccc(NC(=O)c2sc3nc4c(cc3c2N)CN(Cc2ccccc2)CC4)cc1,i
Cc1ccc(-c2nc(CSc3nncn4c3cc3occc34)c(C)o2)cc1,-12.5%
CN1CC2(CCN(Cc3cccn3C)CC2)CC1C(=O)N1CCOCC1 (stereo not drawn),-26.1%
O=C1COCC2(CN1Cc1cccc(OC(F)(F)F)c1)CN(c1ccccn1)C2,i
COc1ccc(C(=O)N2CCC(Cc3nc(-c4ccc(F)cc4)no3)CC2)cc1F,-20.2%
CCC(CC)c1cc([C@H]2CN3CC[C@H]2C[C@@H]3CNC(=O)COc2ccccc2)nc(-c2ccncc2)n1,0.447µM*
Cc1ccc2nc(CN(C)C(=O)c3ccc(C)c(N4CCNC4=O)c3)[nH]c2c1,-0.6%
Cc1oc(-c2ccccc2Cl)nc1CSc1nncn2c1cc1occc12,-23.3%
COCC1CN(C(C)=O)CC12CCN(C(=O)Cc1ccc(OC)cc1)CC2 (stereo not drawn),i
O=C1Nc2ccccc2CC12CCN2Cc1ccccc1 (stereo not drawn),i
SMILES,Pf Dd2 inh
O=C(Cn1nc2c(cc1=O)CCCC2)N1CCN(c2ccc(C(F)(F)F)cn2)CC1,6.5%
O=C(NCCSc1c(-c2ccc(Br)cc2)[nH]c2ccccc12)c1ccc(S(=O)(=O)N2CCOCC2)cc1,5.62µM*
Cc1ccc(C(=O)NC[C@H]2C[C@@H]3CCN2C[C@@H]3c2cc(-c3cccs3)nc(C)n2)cc1,7.08µM*
C1CC(OCC2CC2)CN1 (stereo not drawn),20.5%
CC(C)[C@@H](N)C(=O)N1CCC(Oc2ccccc2F)(C(=O)O)CC1,-23.1%
COc1ccc(NC(=O)OC[C@H]2C[C@@H]3CCN2C[C@@H]3c2cc(-c3ccccc3OC)nn2C)cc1,-25.7%
O[C@H]1CC[C@@H](Cc2cc(-c3ccccc3)on2)O[C@@H]1CNC1CCNCC1,-1.2%[44.1 µM]
CN1CCC(C(=O)N2Cc3ccccc3CC3(CCCN(Cc4cccnc4)C3)C2)CC1 (stereo not drawn),8.91µM*
Cc1nc([C@@H]2CN(C(=O)CCc3c(C)noc3C)C[C@H]2C(N)=O)n[nH]1,i
C=C[C@H]1CN2CC[C@H]1C[C@@H]2CNC(=O)c1ccc2c(c1)OCO2,-3.9%[44.1 µM]
Cc1cc(C(=O)N2CC[C@](O)(c3ccccc3)[C@H](N(C)C)C2)n[nH]1,26.8%[5.79 µM]
O=C(c1ccc(C(F)(F)F)cc1)N1CCC2(CC1)C(=O)Nc1ccccc12,-3.1%
COc1cc(C2c3c(-c4ccccc4O)n[nH]c3C(=O)N2CCO)ccc1OCC(C)C (stereo not drawn),10µM*
Cn1nc(-c2ccc3ccccc3c2)cc1[C@H]1CN2CC[C@H]1C[C@@H]2COC(=O)Nc1ccccc1,-23.7%

# Screening data (PubChem)
